Consider 12 compounds from PubChem BioAssay.

Unmarked numbers belong to inactive results. Active and inactive are the calls of the source.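 Rule for the calls, unless noted: active = compounds that lower viability of the colon cancer cells in the luminescence readout, with no numeric limit stated; inactive = the rest.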

Assay [1] in a line: stimulators of insulin release from INS-1E, primary screen, cell-based, 5 mM glucose, NPC library (AID 1117329;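 active = compound raises insulin release from rat beta cells at 5 mM glucose, no numeric limit stated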). To be noted: rat INS-1E insulin secretion, at 10 µM, stronger effect = higher value.
Assay [2] in a line: growth inhibition of GSK3B-pretreated HCT116 cells – cell-based, CellTiter-Glo, 0.2 to 20 µM (AID 1117336;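 active = compounds lowering colon cancer cell viability after pretreatment blocking the GSK3B kinase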). The following applies: HCT116 viability after GSK3B inhibitor, at 20 µM, stronger effect = higher value. Background: Cellular ATP, detected with luciferase, serves as a proxy for viable cell number.
The nature of assay [3]: inhibition of endothelial tube formation, primary screen, imaging, VEGF stimulated, CD31 staining, tube area, NPC library (AID 1117340;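 active = compound that reduces growth-factor-driven endothelial tube area in a mixed cell culture, no cutoff stated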). To be noted: VEGF-stimulated ADSC/ECFC co-culture, at 10 µM, stronger effect = higher value.
Assay [4] can be described thus: GLP1 release stimulators, primary, NCI-H716, NPC library (AID 1117341;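 active = compound raises GLP1 secretion from the human gut endocrine cells, with no numeric limit stated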). To be noted: NCI-H716 cells, at 10 µM, stronger effect = higher value.
A short description of assay [5]: HCT116 colon cancer cell growth inhibition, primary screen, CellTiter-Glo luminescence, NPC library (AID 1117342;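 active = compounds that lower survival of HCT116 colon cancer cells in the luminescence readout, no numeric limit stated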). The following applies: at 20 µM (top of the series).
A short description of assay [6]: reduced SW480 viability measured with CellTiter-Glo, NPC library, primary (AID 1117343). To be noted: CellTiter-Glo luminescence; at 20 µM (top of the series).
Assay [7] can be described thus: NPC library primary testing for decreased DLD-1 cell viability via CellTiter-Glo (AID 1117346;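 active = compounds that lower survival of DLD-1 colon cancer cells in the luminescence readout, no cutoff given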). The following applies: DLD-1 viability, CellTiter-Glo luminescence; at 20 µM (top of the series).
Assay [8] has as its target 6-phosphogluconate dehydrogenase, decarboxylating (Homo sapiens) (UniProt P52209). Nature of the assay: inhibition of human phosphogluconate dehydrogenase – biochemical, recombinant enzyme, NADPH absorbance, primary screen (AID 1159550;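 active = at least 20% inhibition of 6-phosphogluconate dehydrogenase activity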). To be noted: recombinant 6PGD, NADPH absorbance 341 nm; at 10 µM; stronger effect = higher value.

6-phosphogluconate dehydrogenase, decarboxylating (Homo sapiens), sequence (P52209 whole entry, looked up): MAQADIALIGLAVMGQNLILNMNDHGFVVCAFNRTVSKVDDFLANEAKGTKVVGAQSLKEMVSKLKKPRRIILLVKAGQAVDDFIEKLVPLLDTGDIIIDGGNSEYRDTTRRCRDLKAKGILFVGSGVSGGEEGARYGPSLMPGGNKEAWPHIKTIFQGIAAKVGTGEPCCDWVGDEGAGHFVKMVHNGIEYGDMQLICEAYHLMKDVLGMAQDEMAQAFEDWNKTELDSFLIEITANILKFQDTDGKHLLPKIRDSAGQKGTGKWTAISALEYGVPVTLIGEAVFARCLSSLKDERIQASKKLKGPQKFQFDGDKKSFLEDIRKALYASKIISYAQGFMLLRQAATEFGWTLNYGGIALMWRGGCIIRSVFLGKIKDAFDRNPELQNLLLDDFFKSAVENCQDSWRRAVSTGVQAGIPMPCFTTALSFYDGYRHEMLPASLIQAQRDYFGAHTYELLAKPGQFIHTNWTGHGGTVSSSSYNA

As a reminder, the inhibition is the drop in the measured response relative to a control, in per cent. In the case of `C[C@@H]1C[C@H]2[C@@H]3C[C@H](F)C4=CC(=O)C=C[C@]4(C)[C@@]3(F)[C@@H](O)C[C@]2(C)[C@@]1(O)C(=O)CO`, the insulin secretion stimulation in assay [1] is 2.8%. For the same compound, in assay [2], the viability decrease is -29.3%. Also, the tube area decrease in assay [3] is -2.9%. In addition, the GLP1 secretion stimulation in assay [4] is -2.9%. Also, in assay [5], the inhibition of viability is 4.83%. In addition, the viability decrease (inhibition) in assay [6] is -11.5%; in assay [7] it was -9.6%. In assay [8], the inhibition was 8.65%.

`COc1ccc(C(=O)c2ccccc2O)c(O)c1`: the insulin secretion stimulation in assay [1] was -0.5%. In addition, the viability decrease in assay [2] is -1.1%. The tube area decrease in assay [3] was 1.6%. Further, the GLP1 secretion stimulation in assay [4] is -1.5%. Further, the inhibition of viability in assay [5] is -9.15%. Moreover, the viability decrease (inhibition) in assay [6] was 1.6%; in assay [7], -1.5%. For the same compound, the inhibition in assay [8] was 11.7%.

`C[C@]12C=CC(=O)C=C1CC[C@H]1[C@@H]3C[C@@H](O)[C@](O)(C(=O)CO)[C@@]3(C)C[C@H](O)[C@@]12F`: the insulin secretion stimulation in assay [1] was -0.5%. For the same compound, the viability decrease in assay [2] is 8.2%. Further, the tube area decrease in assay [3] is -16.1%. In addition, the GLP1 secretion stimulation in assay [4] is -3.1%. Besides, the inhibition of viability in assay [5] was 11%. In addition, the viability decrease (inhibition) was 13.3% in assay [6] and 14.8% in assay [7]. Also, in assay [8], the inhibition was -17.6%.

Consider `Nc1ccc(C(=O)NCC(=O)O)cc1`, for which the insulin secretion stimulation in assay [1] was -1.1%. In addition, in assay [2], the viability decrease is -2.9%. For the same compound, the tube area decrease in assay [3] was -2.1%. The GLP1 secretion stimulation in assay [4] was 2.6%. Also, the inhibition of viability in assay [5] was -15.3%. For the same compound, the viability decrease (inhibition) is 36.1% in assay [6] and 4.3% in assay [7]. Also, the inhibition in assay [8] was -8.81%.

Turning to `COc1c2occc2c(OC)c2c(=O)cc(C)oc12`, the insulin secretion stimulation in assay [1] is 0.7%. Further, the viability decrease in assay [2] is -6.4%. Also, the tube area decrease in assay [3] was 21.8%. Moreover, the GLP1 secretion stimulation in assay [4] was 5.9%. Besides, the inhibition of viability in assay [5] is -7.6%. In addition, the viability decrease (inhibition) is 21.5% in assay [6] and -0.4% in assay [7]. The inhibition in assay [8] was 1.04%.

Turning to `NCCCC[C@H](N[C@@H](CCc1ccccc1)C(=O)O)C(=O)N1CCC[C@H]1C(=O)O`, in assay [1], the insulin secretion stimulation is -0.8%. Further, the viability decrease in assay [2] is -3.9%. Also, the tube area decrease in assay [3] was -7.9%. In assay [4], the GLP1 secretion stimulation is 0.3%. In assay [5], the inhibition of viability is -5.23%. For the same compound, the viability decrease (inhibition) is 9.9% in assay [6] and -8% in assay [7]. In assay [8], the inhibition was -2.78%.

`CC1CC(OC(=O)C(O)c2ccccc2)CC(C)(C)N1C` (stereo unspecified): the insulin secretion stimulation in assay [1] was 2.7%. Further, the viability decrease in assay [2] is 3.6%. The tube area decrease in assay [3] was 10.4%. Besides, the GLP1 secretion stimulation in assay [4] was 2.1%. Besides, in assay [5], the inhibition of viability was 9.83%. Further, the values for the viability decrease (inhibition) in assay [6] and in assay [7] were 17.1% and 0.1%, respectively. For the same compound, the inhibition in assay [8] was -25.4%.

`COc1ccc(NS(=O)(=O)c2ccc(N)cc2)nn1`: in assay [1], the insulin secretion stimulation is 0.2%. Besides, in assay [2], the viability decrease was -9.5%. The tube area decrease in assay [3] is 14%. Moreover, in assay [4], the GLP1 secretion stimulation was 0.3%. Besides, the inhibition of viability in assay [5] is -7.97%. Further, the viability decrease (inhibition) was 2.4% in assay [6] and -8.6% in assay [7]. The inhibition in assay [8] is -7.32%.

Take `CC[N+](CC)(CC)CCOc1cccc(OCC[N+](CC)(CC)CC)c1OCC[N+](CC)(CC)CC`: the insulin secretion stimulation in assay [1] was -1.3%. The viability decrease in assay [2] is -8.1%. Moreover, the tube area decrease in assay [3] was -2.2%. Moreover, the GLP1 secretion stimulation in assay [4] is 1.9%. In assay [5], the inhibition of viability was 8.8%. Moreover, the viability decrease (inhibition) in assay [6] was -6.2%; in assay [7], -5.3%. In assay [8], the inhibition is 7.66%.

In the case of `O=C1OCCN1/N=C/c1ccc([N+](=O)[O-])o1`, in assay [1], the insulin secretion stimulation is -3%. For the same compound, the viability decrease in assay [2] was 24.6%. Also, in assay [3], the tube area decrease was -8.5%. Moreover, the GLP1 secretion stimulation in assay [4] is 5.7%. In assay [5], the inhibition of viability was 12.3%. Also, the viability decrease (inhibition) was 74.9% (active) in assay [6] and 25.6% in assay [7]. Besides, the inhibition in assay [8] is 12.5%.

Regarding `Cc1cc(C2CCCCC2)n(O)c(=O)c1`, the insulin secretion stimulation in assay [1] was 0.4%. The viability decrease in assay [2] is 49.9% (active). Also, the tube area decrease in assay [3] was 109% (active). The GLP1 secretion stimulation in assay [4] is -3.2%. In assay [5], the inhibition of viability is 75.1% (active). Further, the results for the viability decrease (inhibition) in assay [6] and in assay [7] were 108% (active) and 90.8% (active), respectively. Moreover, the inhibition in assay [8] is 1.68%.

In the case of `CCN(CC)CCOC(=O)C(Cc1cccc2ccccc12)CC1CCCO1` (stereo unspecified), the insulin secretion stimulation in assay [1] was 7.9%. In addition, the viability decrease in assay [2] is -120%. In addition, in assay [3], the tube area decrease is -1.6%. In addition, in assay [4], the GLP1 secretion stimulation was 8.3% (active). Moreover, the inhibition of viability in assay [5] is 26.1%. Further, the values for the viability decrease (inhibition) in assay [6] and in assay [7] were 37.7% and 2.6%, respectively. For the same compound, the inhibition in assay [8] was -4.35%.
